# Results filed as inconclusive are left out. Unmarked numbers belong to inactive results. Calls follow the shape of the dose curve; as a rule, active = well fitted activation curve with a large enough effect; inconclusive = small, poorly fitted or top-dose-only effect; inactive = flat fitted curve, though single readings scatter.
# Assay: Primary redox qHTS assay for identification of artifact compounds. (AID 1845223);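 also: 0% = DMSO and 100% = reference compound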
# Details: Amplex Red/HRP redox cycling with DTT, fluorescence; series mostly up to 53.8 µM; redox activity (% of DA3003): at the top concentration
# Method in brief: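 Redox-cycling detection via DTT (250 uM final) oxidation coupled to Amplex Red (25 uM)/HRP (250 mU/mL) in HBSS. 15 min preincubation plus 30 min after DTT, room temperature. Ex/Em 525/598 nm; 4-parameter Hill fit against DMSO and 10 uM DA3003.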
row,SMILES,redox activity (% of DA3003)
1,CC1OC(OC2C(C)OC(OC3C(OC(=O)/C=C/c4ccc(O)cc4)C(CO)OC(OC4(COC(=O)/C=C/c5ccc(O)cc5)OC(CO)C(O)C4O)C3OC3OCC(O)(CO)C3O)C(O)C2O)C(O)C(O)C1O (stereo not drawn),-13.7% [at 11.5 µM]
2,C[C@]1(OC(=O)/C=C/c2ccccc2)C[C@H](O)[C@]2(O)C=CO[C@@H](O[C@@H]3O[C@H](CO)[C@@H](O)[C@H](O)[C@H]3O)C12 (stereo partly drawn),-12.9% [at 25.6 µM]
3,C[C@@H]1O[C@@H](O[C@H]2[C@H](OC(=O)C34CCC5(C)C(=CCC6C7(C)CC(O)C(O[C@@H]8O[C@H](C(=O)O)[C@@H](O)[C@H](O)[C@H]8O)C(C)(C(=O)O)C7CCC65C)C3CC(C)(C)CC4O)O[C@H](C)[C@@H](O)[C@@H]2O)[C@H](O)[C@@H](O[C@@H]2OC[C@](O)(CO)[C@H]2O[C@@H]2O[C@H](CO)[C@@H](O)[C@H](O)[C@H]2O)[C@H]1O (stereo partly drawn),3.71% [at 11.5 µM]
4,CC1(C(=O)O)CCCC2(C)C1CCC13CC(CCC21)C1(CO)OC31 (stereo not drawn),3.15%
5,CC1(C)O[C@@]2(C)CC[C@@H]1C[C@@H]2OC1OC(CO)C(O)C(O)C1O (stereo partly drawn),-0.726%
6,C=C(C)C(C)C1OC23CC4(CO2)C(CCC2C5(C)CCC(OC6OCC(O)C(OC7OC(CO)C(O)C(OC8OCC(O)C(O)C8O)C7O)C6OC6OC(CO)C(O)C6O)C(C)(C)C5CCC24C)C3C(C)(O)C1OC(C)=O (stereo not drawn),8.02% [at 11.5 µM]
7,COc1cc(C2c3cc(O)c(OC)cc3CC(CO)C2CO)ccc1O (stereo not drawn),-8.94%
8,C=CC1(C)CC2=CCC3C(C)(C(=O)O)CCCC3(C)C2CC1OC(C)=O (stereo not drawn),2.62%
9,COc1c2c(c(C)c3c1C(=O)OC3)O[C@@]1(C)C[C@@H](O)[C@]34O[C@](OC)(CC[C@]3(C)[C@H]1C2)OC4(C)C,-9.89% [at 25.6 µM]
10,CC(c1c[nH]c2ccccc12)C(O)C(=O)O (stereo not drawn),1.64%
11,C[C@@]12C[C@]3(O)O[C@H](O1)[C@]1(COC(=O)c4ccccc4)[C@H]3C[C@@]12O[C@@H]1O[C@H](COC(=O)c2ccccc2)[C@@H](O)[C@H](O)[C@H]1O,-1.4% [at 25.6 µM]
12,COc1cc(C(=O)OC[C@H]2O[C@H](O[C@@]3(CO)O[C@@H](CO)[C@H](O)[C@H]3O)[C@H](O)[C@@H](O)[C@@H]2O)ccc1O,-12.6% [at 25.6 µM]
13,CC(C)=CCC[C@](C)(O[C@@H]1O[C@H](CO[C@@H]2OC[C@@H](O)[C@H](O)[C@H]2O)[C@@H](O)[C@H](O)[C@H]1O)[C@H]1CC[C@]2(C)[C@@H]1[C@H](O)C[C@@H]1[C@@]3(C)CC[C@H](O[C@@H]4O[C@H](CO)[C@@H](O)[C@H](O)[C@H]4O[C@@H]4O[C@H](CO)[C@@H](O)[C@H](O)[C@H]4O)C(C)(C)[C@@H]3CC[C@]12C,4.56% [at 25.6 µM]
14,C=C1CCC2C(C)(CO[C@@H]3O[C@H](CO)[C@@H](O)[C@H](O)[C@H]3O)C(O)CCC2(C)C1C(=O)CC1=CCOC1=O (stereo partly drawn),-6.42% [at 25.6 µM]
15,CN1CC[C@@H](NC(=O)Nc2ccc(C#N)cc2)C[C@@H]1c1nc2ccccc2[nH]1,-3.12%
16,C=C1CCC[C@]2(C)C[C@]3(O)OC(=O)C(C)=C3C[C@@H]12,-1.36%
17,CC(=O)OCC1=C[C@H](O)[C@@H]2C(C(=O)O)=CO[C@@H](O[C@@H]3O[C@H](CO)[C@@H](O)[C@H](O)[C@H]3O)[C@H]12,-17.3% [at 25.6 µM]
18,CC1OC(OC2C(CO)OC(OCC3OC(OC(=O)C45CCC(C)(C)CC4C4=CCC6C7(C)CCC(OC8OC(C(=O)O)C(O)C(OC9OC(CO)C(O)C(O)C9O)C8O)C(C)(C)C7CCC6(C)C4(C)CC5)C(O)C(O)C3O)C(O)C2O)C(O)C(O)C1O (stereo not drawn),7.33% [at 11.5 µM]
19,CC1CCC2C(C)(C)C(O)CCC2(C)C12Cc1c(O)cc3c(c1O2)C(N)=NC3 (stereo not drawn),-4.03%
20,C=C1CC2C3(C)C(OC(C)=O)CC(=O)OC(C)(C)C3C(O)C(OC(C)=O)C2(C)C2C(=O)OC(C)C(=O)C12C (stereo not drawn),6.85% [at 25.6 µM]
21,COC(=O)C1=CO[C@@H](O[C@@H]2O[C@H](CO)[C@@H](O)[C@H](O)[C@H]2O)[C@@H]2[C@@H](C)[C@@H](O)C[C@H]12,-18.4%
22,O=C(O[C@H]1[C@@H]2C=CO[C@@H](O[C@@H]3O[C@H](CO)[C@@H](O)[C@H](O)[C@H]3O)[C@@H]2[C@@]2(CO)O[C@@H]12)c1ccc(O)c(O)c1,-4.54% [at 25.6 µM]
23,C=C1[C@H]2[C@H](O[C@@H]3O[C@H](COC(=O)/C=C/c4cc(OC)c(O)c(OC)c4)[C@@H](O)[C@H](O)[C@H]3O)OC=C(C(=O)O)[C@H]2C[C@@H]1O,-1.09% [at 25.6 µM]

# Source: PubChem BioAssay (NCATS)
